Compound activity (PubChem)
Only some compounds are listed: those with a hit (about 4.3% of all), similar ones and a draw of the others.
SMARCA2 act = SMARCA2 (BRM) function activators, primary screen, cell-based, luminescence, high throughput; activation, % at 9.1 µM; MG213 cells, MMTV-luciferase reporter, dexamethasone, overnight; 1% of 370,000 active; AID 652017, 2013; in the data active means activation above about 7.8%
AF4-AF9 inh = inhibitors of AF4 peptide binding to AF9, primary screen, biochemical, AlphaScreen, biotin-AF4 peptide, FLAG-AF9, single point. 0.47% of 350,000 active. inhibition, % at 10 µM;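 active means every replicate reaching a set inhibition limit, whatever the replicate mean, cut at about 25% in these data; inconclusive means mean inhibition reaches that limit but some replicates miss it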
Target sequence (P42568 whole entry, looked up): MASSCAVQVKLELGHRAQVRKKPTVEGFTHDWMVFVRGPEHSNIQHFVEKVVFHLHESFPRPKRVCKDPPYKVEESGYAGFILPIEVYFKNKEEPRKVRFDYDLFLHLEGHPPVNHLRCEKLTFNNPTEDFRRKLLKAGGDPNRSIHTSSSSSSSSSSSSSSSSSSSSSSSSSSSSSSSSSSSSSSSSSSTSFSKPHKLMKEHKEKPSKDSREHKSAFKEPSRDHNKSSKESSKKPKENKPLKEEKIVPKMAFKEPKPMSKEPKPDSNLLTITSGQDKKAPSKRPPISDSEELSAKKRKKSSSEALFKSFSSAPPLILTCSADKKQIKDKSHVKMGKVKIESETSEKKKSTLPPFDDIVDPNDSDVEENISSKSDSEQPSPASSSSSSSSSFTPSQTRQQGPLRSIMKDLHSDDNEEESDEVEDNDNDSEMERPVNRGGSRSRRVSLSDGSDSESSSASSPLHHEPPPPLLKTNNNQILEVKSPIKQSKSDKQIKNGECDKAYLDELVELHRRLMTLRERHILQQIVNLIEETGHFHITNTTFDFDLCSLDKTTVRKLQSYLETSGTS
FGF22 binding = binders of human FGF22 protein, primary screen, FGF22 synaptogenesis inhibitor project, biophysical, thermal shift, single point; AID 651658, 2012; 1.5% of 340,000 active; recombinant FGF22 thermal shift, SYPRO orange fluorescence; percent of sucrose octasulfate shift, DMSO zero; Fibroblast growth factor 22 (Homo sapiens), Q9HCT0; activity (Tm shift, normalised), % at 9.99 µM;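 active means mean Tm shift, scaled 0 neutral to 100 positive control, at about 1.3% or above, every replicate too, limit read from the data; inconclusive means no clear call, values can overlap the other calls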
Target sequence (Q9HCT0 whole entry, looked up): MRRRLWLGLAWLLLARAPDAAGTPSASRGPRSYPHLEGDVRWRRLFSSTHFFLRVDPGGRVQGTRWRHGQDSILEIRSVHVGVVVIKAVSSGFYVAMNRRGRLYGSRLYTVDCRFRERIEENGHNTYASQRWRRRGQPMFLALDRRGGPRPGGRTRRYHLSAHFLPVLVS
Wnt act = Wnt/beta-catenin pathway activators, primary screen, cell-based, plate reader, single point; activation, % at 9.35 µM; 1.2% of 300,000 active; AID 743398, 2014; Wnt/beta-catenin reporter cell assay, activator; in the data active means activation above about 30%, passing the limit was not always enough; inconclusive means no clear call, values can overlap the other calls
esBAF inh = Bmi1 luciferase reporter increase in mESCs, primary screen, esBAF inhibitor project, mouse ES cells, Bmi1 luciferase knock-in, single point. reporter increase, % at 12.5 µM. 2% of 350,000 active. 24 h; 100% = twice the neutral-well signal; in the data active means activation above about 40%; inconclusive means no clear call, values can overlap the other calls;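 further: a rise in the Bmi1 reporter signal indicates esBAF inhibition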
MITF act = activators of MITF-driven TRPM1 promoter reporter, primary screen, cell-based, SK-MEL-5, luciferase, single point; 0.75% of 300,000 active; activation, % at 12.5 µM; SK-MEL-5 TRPM1-promoter luciferase, 24 h; % of positive control, neutral wells = 0;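 active means mean activation of at least 80% with every replicate also reaching 80%; inconclusive means mean reaches 80% but some replicate falls short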
Of the large screens only hits and unclear results are named; the others gave an inactive call.

O=C(OCC(=O)c1cccs1)c1ccccc1	esBAF inh 47.4 (no result: AF4-AF9 inh, FGF22 binding)
CCc1nc2c(nnn2Cc2ccc(F)cc2)c(=O)[nH]1	none (no result: AF4-AF9 inh, FGF22 binding, Wnt act)
Cc1ccc(Cn2nc(-c3ccccc3)nc2-c2ccccc2)cc1	Wnt act 55.3 (no result: AF4-AF9 inh, FGF22 binding)
Cc1nnc(SCC(=O)Nc2ccccc2)c2ccccc12	esBAF inh 69
O=S(=O)(c1ccccc1)c1nc(-c2ccccc2)oc1N1CCOCC1	FGF22 binding 43 (no result: esBAF inh)
O=C(O)c1ccccc1SCc1cn2cc(Cl)ccc2n1	Wnt act 42.9 (no result: esBAF inh)
O=S(=O)(c1ccc(OCC(O)CNC23CC4CC(CC(C4)C2)C3)c(Cl)c1)N1CCOCC1 (stereo not drawn)	SMARCA2 act 7.8
COc1ccc(C(=O)NN)cc1	none
CO[C@H]1CN(C)C(=O)c2cc(NC(=O)C3CCCCC3)ccc2OC[C@H](C)NC[C@@H]1C	none (no result: SMARCA2 act, FGF22 binding, Wnt act, MITF act)
Cc1ccnc(NC(=O)COc2ccccc2[N+](=O)[O-])c1	none (no result: Wnt act, esBAF inh)
O=C(O)[C@@H]1[C@@H](CO)[C@@H]2Cn3c(ccc(/C=C/c4ccccc4)c3=O)[C@@H]2N1C(=O)c1cnccn1	none (no result: SMARCA2 act, Wnt act, MITF act)
COc1cccc2cc(C(=O)NCc3ccccc3Br)c(=O)oc12	esBAF inh 41
CCN(CC)C(=O)c1cc2cc([N+](=O)[O-])ccc2s1	none (no result: AF4-AF9 inh, FGF22 binding)
CN1[C@@H]2c3ccc(-c4ccccc4)c(=O)n3C[C@@H]2[C@@H](CO)[C@@H]1C(=O)Nc1ccccc1	none (no result: SMARCA2 act, Wnt act, MITF act)
Cc1ccccc1NC(=O)NNC(=O)c1ccc2ccccc2c1	none
COc1cc(OC)cc(OC)c1	none (no result: MITF act)
Cc1cc(C)n(CCCNC(=O)c2cc(COc3ccc(C)c(C)c3)on2)n1	none
CCOC(=O)c1cn(CC#N)c2cc(F)c(F)cc2c1=O	FGF22 binding 43.0 (no result: esBAF inh)
Cc1ccc(C(=O)NNC(=O)c2ccc3ccccc3c2)cc1	esBAF inh 67
C[C@H]1CN([C@@H](C)CO)C(=O)c2cccc(NC(=O)C3CCOCC3)c2O[C@@H]1CN(C)Cc1ccc(C(=O)O)cc1	none (no result: SMARCA2 act, Wnt act, MITF act)
CCCc1cc(C(=O)Nc2ccc(F)cc2F)no1	esBAF inh 68 (no result: MITF act)
Clc1nc(Nc2ccc(N3CCOCC3)cc2)c2ccccc2n1	FGF22 binding 43 (no result: esBAF inh)
CCC1CCCCN1CCCNC(=O)c1ccc2nc(N3CCC(C)CC3)sc2c1 (stereo not drawn)	esBAF inh 58.2
Clc1ccc(Cn2cnc3ccccc32)cc1	FGF22 binding 43
NC(=O)CNc1ncc(C(F)(F)F)cc1Cl	none
C/C(=N\NC(=O)c1ccc(O)cc1)c1cccc(NC(=O)c2ccc(Cl)cc2)c1	esBAF inh 52 (no result: MITF act)
Clc1ccc(-c2cc(C3CCNCC3)[nH]n2)cc1	FGF22 binding 43
COc1ccc(N2c3ccccc3CN(Cc3ccccc3)[C@@H](C)[C@H]2Cc2cccnc2)cc1	AF4-AF9 inh 25 (no result: MITF act)
CCCC(=O)Nc1ccc2c(c1)OC[C@@H](C)N(C)C[C@H](C)[C@H](OC)CN(C)C2=O	none (no result: SMARCA2 act, Wnt act, MITF act)
CC(=O)c1cccc(OCc2cc(C(=O)N3C[C@@H](C)O[C@@H](C)C3)no2)c1	esBAF inh 64.9
Cc1[nH]c2ccccc2c1/C=N/Nc1nncn1N	none (no result: esBAF inh)
O=C(C[C@@H]1CC[C@H]2NC[C@@H](O)COC[C@@H]2O1)NCCN1CCCC1	none (no result: SMARCA2 act, FGF22 binding, Wnt act, esBAF inh, MITF act)
CCCC#Cc1ccc([C@@H]2[C@@H](CO)N3C(=O)CN(C(=O)Nc4ccccc4F)C[C@H]23)cc1	none (no result: SMARCA2 act, FGF22 binding, Wnt act, esBAF inh, MITF act)
CCOC(=O)C1CCCN(C(=O)/C=C/c2cc(OC)c(OC)c(OC)c2)C1 (stereo not drawn)	FGF22 binding 44.4 (no result: esBAF inh)
Nc1c(C(=O)NCCc2ccccc2)nnn1Cc1ccc(Cl)cc1	none (no result: AF4-AF9 inh, FGF22 binding)
COCCNC(=O)/C(C#N)=C/c1cc(C)n(C2CCCCC2)c1C	MITF act 91 (no result: esBAF inh)
Oc1ccccc1/C=N/Nc1nc2ccccc2o1	Wnt act inconclusive
CC(C)CNC(=O)c1cccc2c1-c1ccccc1C2=O	AF4-AF9 inh 42
CCN1CCN(CCCNC(=O)CCC(=O)N2CC(C)Oc3ccc(C)cc32)CC1 (stereo not drawn)	AF4-AF9 inh 49
N#C[C@H]1[C@H](c2ccc(-c3cccnc3)cc2)[C@@H](CO)N1C(=O)C1CC1	none (no result: SMARCA2 act, Wnt act, MITF act)
O=C(COC(=O)c1ccc(N2CCCC2=O)cc1)c1ccccc1	esBAF inh 44.9 (no result: MITF act)
C[C@H](CO)N1C[C@H](C)[C@@H](CN(C)C(=O)CN(C)C)Oc2ncc(C3=CCCC3)cc2C1=O	none (no result: SMARCA2 act, Wnt act, MITF act)
O=C(Cc1csc(NC(=O)Nc2ccc(Cl)cc2)n1)NC1CCCC1	none
Cc1ccc(NC(=O)c2ccccn2)c(Br)c1	Wnt act 37 (no result: esBAF inh)
O=c1c(-c2cnn(-c3ccccc3)c2)coc2cc(O)ccc12	esBAF inh 104.6 (no result: SMARCA2 act, AF4-AF9 inh, FGF22 binding, Wnt act)
FC(F)(F)c1ccccc1CNCc1ccncc1	none (no result: MITF act)
CC(/C=N/NC(=O)c1cccc(F)c1)=C\c1ccccc1	Wnt act 40
COc1ccc2nc3sc(C(=O)NCCCN4CCc5ccccc5C4)cc3cc2c1	esBAF inh 73.2
C[C@@H]1CCCCO[C@@H](CN(C)C(=O)c2ccncc2)[C@@H](C)CN([C@@H](C)CO)C(=O)c2cc(NS(=O)(=O)c3cn(C)cn3)ccc2O1	none (no result: SMARCA2 act, Wnt act, MITF act)
Cn1ccc(C(=O)NC(=S)Nc2ccc([N+](=O)[O-])cc2O)n1	esBAF inh 69
COCCN(C(=O)Cc1cccs1)c1nnc(-c2ccncc2)s1	none (no result: AF4-AF9 inh, FGF22 binding, MITF act)
O=C(NC(=S)NNC(=O)c1ccccc1F)c1cccnc1	none (no result: esBAF inh, MITF act)
O=c1[nH]c(=O)n(C2CC(O)C(CO)O2)cc1I (stereo not drawn)	none (no result: esBAF inh, MITF act)
C[C@H]1CN([C@@H](C)CO)C(=O)Cc2cc(NS(=O)(=O)c3ccc(Cl)cc3)ccc2O[C@H]1CN(C)Cc1ccccc1	none (no result: SMARCA2 act, Wnt act, MITF act)
CCS(=O)(=O)N1Cc2ccccc2CC1C(=O)Nc1ccc(C)cc1 (stereo not drawn)	esBAF inh 49 (no result: AF4-AF9 inh, FGF22 binding, MITF act)
Cc1ccccc1C(=O)NC(=S)Nc1ncccn1	esBAF inh 47
CN1CCC(NC(=O)NC2CCCCC2)CC1	none
Cc1ccc(NCCN(C)C)c2c(=O)c3cc(O)ccc3sc12	AF4-AF9 inh 39 (no result: esBAF inh)
